Our source for the Potency values is PubChem BioAssay (Tox21).

Calls of active or inactive are those of the source. Where a call stands in place of a potency, no number is given. The call rests on the fitted dose curve.
Potency means the concentration at half of the fitted maximal effect.

Chain of Gonadotropin-releasing hormone receptor (Homo sapiens) (P30968 whole entry, looked up): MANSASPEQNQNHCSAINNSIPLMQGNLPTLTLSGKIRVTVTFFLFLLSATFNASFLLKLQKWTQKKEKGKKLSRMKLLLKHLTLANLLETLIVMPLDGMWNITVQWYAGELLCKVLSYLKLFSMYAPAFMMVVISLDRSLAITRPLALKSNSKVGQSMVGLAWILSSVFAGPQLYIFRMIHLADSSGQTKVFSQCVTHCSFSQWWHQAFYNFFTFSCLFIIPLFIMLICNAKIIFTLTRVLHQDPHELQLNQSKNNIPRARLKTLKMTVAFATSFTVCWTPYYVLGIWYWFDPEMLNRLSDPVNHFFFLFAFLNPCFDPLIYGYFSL

The test concerns the target Gonadotropin-releasing hormone receptor (Homo sapiens) (UniProt P30968). Put plainly: Human gonadotropin-releasing hormone receptor (GnRHR) small molecule agonists, calcium flux assay in GnRHR-HEK293 cells (AID 1920063). Further: nearly all actives have a fitted effect of over 35% in size. The conditions noted are these: calcium flux fluorescence, agonist mode; series mostly up to 57.6 µM. The text has this: National Center for Advancing Translational Sciences [NCATS]
Division of Preclinical Innovation [DPI]
U.S. Environmental Protection Agency [EPA]
National Institutes of Environmental Health Sciences [NIEHS]
National Toxicology Program [NTP]
U.S. Food and Drug Administration [FDA]
Gonadotropin-releasing hormone receptor (GnRHR) is a G-protein-coupled receptor (GPCR) and acts (through phospholipase C) to increase intracellular inositol trisphosphate and then release intracellular calcium stores. Cell-based GnRHR-Hek293 calcium influx assay is using HEK293 cells that have been genetically engineered to express the human GnRHR, which activity can be measured by calcium signaling. A compound/drug can activate (agonist) GnRHR that can be monitored by levels of intracellular calcium.
GnRHR-HEK293 cells developed by Codex Corp contain human GnRHR reporter gene, which was stably integrated into HEK 293 cells. The compound activation can be detected by fluorescence intensity via calcium flux assay. This cell line has been used to screen the Tox21 10K compound library to identify GnRHR agonists.
GnRHR-Hek293 cells were dispensed at 1500cells/4uL/well in 1536-well black wall/clear bottom plates using a multidrop dispenser. After the assay plates were incubated at a 37 C/5% CO2 incubator for 18 hours, 4 uL of Calcium Dye Solution was added to each well. The plates were incubated at 37 C for 1 hour. For agonist mode, 23 nL of compounds dissolved in DMSO, positive controls or DMSO only was transferred to the assay plate by a pin tool station. The fluorescence intensity in the plates was measured using FDSS 7000EX kinetic plate reader with a filter set of Ex/Em=480/540 for 3 min at 1 sec intervals. Each test compound was measured at 15 concentrations and in triplicates.
For orientation: Calcium assays in cells follow changes in intracellular calcium, usually with a dye or a luminescent sensor.
For the compound `COc1ccc(C(Cl)=C(c2ccc(OC)cc2)c2ccc(OC)cc2)cc1`, the Potency result was “inactive”.

As to `O=[N+]([O-])c1cccc(Cl)c1`, the Potency result is “inactive”.

For `CCCNC(=O)NS(=O)(=O)c1ccc(Cl)cc1`, the Potency entry is “inactive”.

`CCNc1ccccc1`: the Potency entry was “inactive”.

As for `NC(N)=NC(=O)c1nc(Cl)c(N)nc1N`, the Potency result is “inactive”.

For the compound `CC(C)=CCCC(C)CCO` (stereo not given), the Potency entry was “inactive”.

On to `Cc1cc(C)nc(NS(=O)(=O)c2ccc(N)cc2)n1`, for which the Potency result was “inactive”.

With `O=C(O)Cn1c(=O)n(Cc2ccc(Br)cc2F)c(=O)c2ccc(Cl)cc21`, the Potency result was “inactive”.

Take `O=C(O)CCCCCCCCC(=O)O`: the Potency result was “inactive”.

For the compound `CC(C)=CCC/C(C)=C\CO`, the Potency result is “inactive”.

Take `CCCCCCC=O`: the Potency entry was “inactive”.

For the compound `NC(N)=NC(N)=NCCc1ccccc1`, the Potency entry is “inactive”.

Consider `CCCCCCCCC(=O)O`, for which the Potency result is “inactive”.

Consider `CC(C)=CCO`, for which the Potency entry was “inactive”.

As to `Nc1ccc(O)c(C(=O)O)c1`, the Potency result was “inactive”.

`C=CCOC(=O)C(=C)C`: the Potency result was “inactive”.

`CCCC[P+](CCCC)(CCCC)CCCC`: the Potency result is “inactive”.

In the case of `COc1ccc(C(=O)c2ccccc2)c(O)c1`, the Potency entry is “inactive”.

`Nc1ccc(Cl)cc1Cl`: the Potency entry is “inactive”.

`Cc1cccc(O)c1C`: the Potency entry was “inactive”.

`COc1c(Cl)c(Cl)c(Cl)c(Cl)c1Cl`: the Potency entry was “inactive”.

As to `CCCCOC(=O)CC(CC(=O)OCCCC)(OC(C)=O)C(=O)OCCCC`, the Potency result was “inactive”.

Turning to `Clc1ccccn1`, the Potency result is “inactive”.

Consider `CCCCOCCO`, for which the Potency entry was “inactive”.

For the compound `CCC(C)(C)C(=O)O[C@H]1C[C@@H](C)C=C2C=C[C@H](C)[C@H](CC[C@@H]3C[C@@H](O)CC(=O)O3)[C@H]21`, the Potency entry was “inactive”.

Turning to `CCCCCCOC(C)=O`, the Potency entry was “inactive”.

As to `Oc1ccccc1`, the Potency entry is “inactive”.

As to `COC(=O)c1ccc(C=O)cc1`, the Potency result is “inactive”.

Consider `CC1COC(=O)O1` (stereo not given), for which the Potency result was “inactive”.

Regarding `CNNCc1ccc(C(=O)NC(C)C)cc1`, the Potency result is “inactive”.

Take `CC1=C(/C=C/C(C)=C/C=C/C(C)=C/CO)C(C)(C)CCC1`: the Potency entry is “inactive”.

Take `CCO[Si](CCCNC(N)=O)(OCC)OCC`: the Potency entry is “inactive”.

As for `CCCN(CCC)S(=O)(=O)c1ccc(C(=O)O)cc1`, the Potency result was “inactive”.

For the compound `Nc1ccn([C@H]2CC[C@@H](CO)O2)c(=O)n1`, the Potency result is “inactive”.

As for `C#C[C@]1(O)CC[C@H]2[C@@H]3CCc4cc(OC)ccc4[C@H]3CC[C@@]21C`, the Potency result was “inactive”.

For the compound `C[C@](N)(Cc1ccc(O)c(O)c1)C(=O)O`, the Potency entry is “inactive”.

In the case of `CC(O)C(=O)O` (stereo not given), the Potency entry is “inactive”.

For `CCCCNC(=O)NS(=O)(=O)c1ccc(C)cc1`, the Potency result is “inactive”.

For `CCc1nc(N)nc(N)c1-c1ccc(Cl)cc1`, the Potency was 39.5 µM (active).

Consider `O=C(O)c1ccc(S(=O)(=O)N(Cl)Cl)cc1`, for which the Potency result was “inactive”.
